The structures appear in SMILES notation. Compounds without any hit were thinned out: in the full panel of roughly 83,000, 20% have a hit.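 Note: values are percent growth. 100 is the growth of untreated cells, values between 100 and 0 indicate rising inhibition; between -100 and 0 indicates cell death.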 A number with no mark means an inactive call. The source made the active and inactive calls. How the source made its calls: active means growth percent below 10; inactive means the rest.

The values below come from PubChem BioAssay (NCI).

This experiment deals with KM12 colon. Nature of the experiment: NCI-60 one-dose screen, 48 h (100 = growth as untreated, 0 = no growth, -100 = all killed). To be noted: 10 µM unless noted.
For `CN1CCN(Cc2ccc(NC(=O)c3cncc(C#Cc4cnc5ccc(OCC6(C)COC6)nn45)c3)cc2C(F)(F)F)CC1`, the growth was -82.1% (active).
Consider `CC(=O)c1cc(C(=O)c2ccc(Br)cc2)n2cc(C)cc(C)c12`, for which the growth is 97.5%.
Under `COC(=O)C[Se]C(=O)Cc1c(C)n(C(=O)c2ccc(Cl)cc2)c2ccc(OC)cc12` stands 26.4%; under `N#Cc1cccc(CN2CCC3=C(C2)C(=O)N(Cc2ccc(Cl)cc2)C2=NCCCN23)c1`, 38.8%.
Under `C=CCn1c(SCC(=O)Nc2ccc(C(=O)/C=C/c3ccc(C)cc3)cc2)nnc1-c1c[nH]c2ccccc12` stands 96.6%; under `CCCn1cnc2c(c1=N)C(c1ccc(OC)cc1)c1sc3c(CC)cccc3c1O2` (stereo not drawn), 16.8%.
In the case of `Cc1ccc(-c2cc3nc(C(Cl)Cl)nc(C)n3n2)cc1`, the growth is 99.1%.
In the case of `CCOC(=O)C(=O)CC(=O)N1C(=S)NC(=O)C1CC(C)C` (stereo not drawn) it was 98.8%; in that of `COc1ccc(-c2nc(C(Cl)Cl)nc3cc(-c4ccccc4)nn23)cc1`, -2.28% (active); in that of `CNC(=O)c1cc(-c2ccc(NS(=O)(=O)c3ccc(C)cc3)cc2)nc2cccnc12`, 101%.
Under `NC(N)=Nc1ccc(Oc2cccc(Nc3ccc(Cl)c(C(F)(F)F)c3)c2)cn1` stands -81.8% (active).
Under `CCN1CCN(Cc2ccc(C(=O)Nc3ccc(C)c(Oc4ccc(-c5[nH]nc6ncnc(N)c56)cc4)c3)cc2C(F)(F)F)CC1` stands 21.2%; under `COc1ccc(NC(=O)Nc2ccc3c(ccn3C(=O)c3cccc(F)c3)c2)cc1`, 53%; under `CCn1c(SCC(=O)Nc2cccc(C(=O)/C=C/c3ccccc3Cl)c2)nc2ccccc2c1=O`, 85.3%.
On to `COc1ccc(-c2nn(-c3ccc(S(C)(=O)=O)cc3)cc2/C=N/O)cc1`, for which the growth is 104%.
For the molecule `NC(N)=Nc1ccc(Oc2ccc(Nc3ccc(Cl)c(C(F)(F)F)c3)cc2)cc1`, the growth is 5.94% (active).
On to `COc1ccc(NC(=O)CSc2nnc(-c3ccc4nc(-c5ccc(OC)c(OC)c5)[nH]c4c3)o2)cc1OC`, for which the growth is 101%.
In the case of `Cc1ccc(-n2c(/C=C3\C(=O)Nc4ccccc43)ccc2CO)cc1` it was 18.8%.
In the case of `O=C(NNc1nc2cc(F)ccc2n2c(CO)ccc12)c1cnccn1` it was 22.2%.
In the case of `Nc1ccccc1NC(=O)c1ccc(NC(=O)C/C=C/c2cccnc2)cn1` it was 26.2%; in that of `Cn1ccnc1C(=O)/C=C/c1ccc(CNC(=O)c2c(F)c(F)c(F)c(F)c2F)cc1`, 23.2%.
As to `C#C[C@]1(O)CC[C@H]2[C@@H]3CC=C4c5sc(-c6cccc(O)c6)nc5CC[C@]4(C)[C@H]3CC[C@@]21C`, the growth was -28.9% (active).
In the case of `COc1cc2c(cc1OC)C(Sc1ccc(F)cc1)c1c(nc(N)c(C#N)c1N)O2` (stereo not drawn) it was -62.9% (active).
Under `N#Cc1cn(Cc2ccc(Cl)cc2Cl)c(C(=O)c2ccc(Br)cc2)c1N` stands 99.3%; under `O=C(O)c1ccc(-n2cc(CNc3cc(F)c(F)c(F)c3)c(-c3cccc(F)c3)n2)cc1`, 96.8%; under `CCc1cccc(NC(=O)CNc2cc(S(=O)(=O)N(C)C)cc(C)c2C)c1`, 98.9%.
In the case of `COc1ccc2c(c1)c(-c1cc(N)n3nc(-c4cn(C)c5ccc(OC)cc45)cc3n1)cn2C` it was 96.9%; in that of `C=C(C=O)[C@@H]1CC[C@]2(COC(C)=O)CC[C@]3(C)C(CC[C@@H]4[C@@]5(C)CC[C@H](OC(C)=O)C(C)(C)[C@@H]5CC[C@]43C)[C@@H]12` (stereo partly drawn), -40.8% (active); in that of `COc1ccc(-c2nc3ccc(-c4nnc(SCC(=O)Nc5ccc(C(=O)/C=C/c6ccc(Cl)cc6)cc5)o4)cc3[nH]2)cc1`, 103%.
For `COc1ccc(/C=C(\C#N)C(=O)N2c3ccccc3Sc3ccc(SC)cc32)cc1F`, the growth was 95.3%.
Under `O=C(CNc1nc(-c2cccc([N+](=O)[O-])c2)cs1)Nc1cccc(Cl)c1` stands 100%; under `CC1(C)CC[C@]23CC[C@]4(C)[C@H](CC[C@@H]5[C@@]6(C)CCCN(CO)C(C)(C)[C@@H]6CC[C@]54C)[C@H]2[C@H]1OC3`, 56.4%.
For `C=C(C=O)[C@@H]1CC[C@]2(C)[C@H](CC=C3[C@H]4[C@@H](C)[C@H](C)CC[C@]4(C(=O)OC)CC[C@]32C)[C@@]1(C)CCC#N`, the growth was -4.32% (active).
As for `CN(C)C(=O)c1cc(-c2ccc3ncnc(NCc4ccccc4)c3c2)cnc1N`, the growth was 101%.
In the case of `O=S(=O)(NCCCNc1nccc(-c2[nH]c(-c3ccccc3)nc2-c2ccc(Cl)c(O)c2)n1)c1cccc2ccccc12` it was 21.5%; in that of `Nc1ccccc1NC(=O)c1ccc(NC(=O)C/C=C/c2cccnc2)cc1`, 33.2%; in that of `COc1cc(-c2nc(SCCC(C)C)nc(NNC(=O)c3ccncc3)c2C#N)cc(OC)c1OC`, 86.5%.
In the case of `O=C(NNc1nc2cc(F)c(F)cc2n2cccc12)c1cnccn1` it was 22.3%.
